Where “and” joins values, the source holds several entries; their conditions need not be identical. Equal entries are not always repeated. Records with an inconclusive call do not appear. Where a call stands in place of a potency, no number is given. More than one record can exist for a structure, and the calls need not agree. Calls of active or inactive are those of the source. The call rests on the fitted dose curve; in most records, active means well fitted curve in the direction sought with a large enough effect in the repeat runs; inconclusive means weak or mixed curves; inactive means no such curve, though single readings can be large; an effect the other way counts as inactive or inconclusive. Residues, ends and D or L forms follow the SMILES beside them.
Legend:
[1] = qHTS RealTime-Glo MT Cell Viability Assay in HepG2 cells - 40 hour (AID 1224870); further: nearly all actives have a fitted effect of over 50% in size; further: potency means the concentration at half of the fitted maximal effect
Outline: (§1)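 Real-time viability: cells seeded at 600 per well together with NanoLuc and cell-permeant prosubstrate, compounds added after 5 h incubation. Luminescence tracked at 0, 8, 16, 24, 32 and 40 h of exposure.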

[2] = A CellTox Green Cytotoxicity Assay to monitor cytotoxicity in HEK293 cells - 40 hour (AID 1224871); further: nearly all actives have a fitted effect of over 45% in size; further: potency means the concentration at half of the fitted maximal effect
Outline: (§2)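 Fluorescence from a DNA-binding dye excluded by viable cells was measured repeatedly in the same HEK293 wells (600 cells/well) during continuous compound exposure at 37 C. Each assay gives one read point: 0, 8, 16, 24, 32 or 40 h.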

[3] = qHTS RealTime-Glo MT Cell Viability Assay in HEK293 cells - 16 hour (AID 1224872); further: top concentration of the series differs between compounds; nearly all actives have a fitted effect of over 50% in size
Outline: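 Cells + reagent dispensed (600 cells/well, HEK293) → 5 h at 37 C/5% CO2 → 23 nL compound in DMSO pinned → 40 h at 37 C → luminescence read at 0, 8, 16, 24, 32, 40 h.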

[4] = qHTS RealTime-Glo MT Cell Viability Assay in HepG2 cells - 8 hour (AID 1224873); further: nearly all actives have a fitted effect of over 55% in size
Outline: as §1

[5] = qHTS RealTime-Glo MT Cell Viability Assay in HEK293 cells - 40 hour (AID 1224874); details: RealTime-Glo luminescence; max response: stronger effect = lower value; further: nearly all actives have a fitted effect of over 50% in size; further: potency means the concentration at half of the fitted maximal effect
Outline: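 Luminescence, which tracks viable cell number through reduction of the prosubstrate to a NanoLuc substrate, was read over continuous 37 C culture. Cells (600/well) were premixed with reagent and rested 5 h before 23 nL of compound in DMSO was pinned.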

[6] = A CellTox Green Cytotoxicity Assay to monitor cytotoxicity in HEK293 cells - 24 hour (AID 1224875); further: series mostly up to about 77 µM; nearly all actives have a fitted effect of over 45% in size
Outline: as §2

[7] = A CellTox Green Cytotoxicity Assay to monitor cytotoxicity in HepG2 cells - 16 hour (AID 1224876); further: nearly all actives have a fitted effect of over 45% in size; further: potency means the concentration at half of the fitted maximal effect
Outline: (§3)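 Real-time cytotoxicity: fluorescence of a cell-impermeant cyanine dye binding DNA of dead HepG2 cells, measured repeatedly (0–40 h) during compound exposure at 37 C. Cells seeded 600/well with reagent, dosed after 5 h.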

[8] = qHTS RealTime-Glo MT Cell Viability Assay in HepG2 cells - 32 hour (AID 1224877); further: nearly all actives have a fitted effect of over 55% in size
Outline: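 Real-time, nonlytic viability: 600 HepG2 cells/well mixed with NanoLuc enzyme plus prosubstrate; 5 h settle, compound (DMSO) added by pintool; luminescence monitored over 40 h at 37 C.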

[9] = A CellTox Green Cytotoxicity Assay to monitor cytotoxicity in HepG2 cells - 24 hour (AID 1224878); further: nearly all actives have a fitted effect of over 45% in size
Outline: as §3

[10] = A CellTox Green Cytotoxicity Assay to monitor cytotoxicity in HepG2 cells - 40 hour (AID 1224879); further: nearly all actives have a fitted effect of over 40% in size; further: potency means the concentration at half of the fitted maximal effect
Outline: as §3

| SMILES | Potency [1] | Potency [2] | Potency [3] | outcome [4] | max response [5] | Potency [6] | Potency [7] | Potency [8] | Potency [9] | Potency [10] | Potency [5] |
| --- | --- | --- | --- | --- | --- | --- | --- | --- | --- | --- | --- |
| Cc1ccc(O)cc1 | inactive | inactive | inactive | inactive | 8.24% (inactive) [middle of 4 runs] | inactive | inactive | inactive | inactive | inactive |  |
| Nc1ccc(S(=O)(=O)Nc2nccs2)cc1 | inactive | inactive and 43.6 µM (active) | inactive | inactive | 5.06% (inactive) [middle of 4 runs] |  | inactive and 38.9 µM (active) | inactive |  | inactive and 38.9 µM (active) |  |
| C1N2CN3CN1CN(C2)C3 | inactive | inactive | inactive | inactive | 5.73% (inactive) and 6.94% (inactive) and 0.249% (inactive) | inactive | inactive | inactive |  | inactive |  |
| Cc1cc(=O)n(-c2ccccc2)n1C | inactive | 44.8 µM (active) and inactive | inactive | inactive | 5.11% (inactive) and 3.11% (inactive) and 1.5% (inactive) |  | inactive | inactive |  | inactive |  |
| C/C=C/c1ccc(OC)cc1 | inactive | inactive | inactive | inactive | -0.468% (inactive) [middle of 4 runs] | inactive | inactive | inactive |  | inactive |  |
| C[C@]12C=CC(=O)C=C1CC[C@@H]1[C@@H]2[C@@H](O)C[C@@]2(C)[C@H]1CC[C@]2(O)C(=O)CO | inactive | inactive | inactive | inactive | -4.22% (inactive) and -3.97% (inactive) and 0.449% (inactive) | inactive | inactive | inactive |  | inactive |  |
| Cc1ccccc1C(OCCN(C)C)c1ccccc1 (stereo not given) | inactive | inactive | inactive | inactive | -3.03% (inactive) and -20.7% (inactive) and -19.7% (inactive) | inactive | inactive | inactive |  | inactive |  |
| O=C(O)CS | inactive | inactive | inactive | inactive | 1.63% (inactive) and 9.97% (inactive) and 1.26% (inactive) | inactive | inactive | inactive |  | inactive |  |
| COC(=O)[C@H](Cc1ccccc1)NC(=O)[C@@H](N)CC(=O)O (H-Asp-Phe-OMe) | inactive | inactive | inactive | inactive | 0.561% (inactive) and -0.312% (inactive) and -3.38% (inactive) | inactive | inactive | inactive |  | inactive |  |
| CCCC(CCC)C(=O)O | inactive | inactive | inactive | inactive |  | inactive | inactive | inactive | inactive | inactive |  |
| CCCCC1C(=O)N(c2ccccc2)N(c2ccccc2)C1=O | inactive | inactive | inactive | inactive | -7.32% (inactive) and -1.19% (inactive) and 8.39% (inactive) | inactive | inactive | inactive |  | inactive |  |
| Nc1ccc(C(=O)O)cc1 | inactive | inactive | inactive | inactive | -12% (inactive) and -18.6% (inactive) and -17.3% (inactive) | inactive | inactive | inactive |  | inactive |  |
| N=C(N)c1ccc(OCCCCCOc2ccc(C(=N)N)cc2)cc1 | 54.7 µM (active) and inactive | 48.8 µM (active) and 46.8 µM (active) and inactive |  | inactive |  | inactive | inactive | inactive |  | 48.8 µM (active) and inactive | 9.73 µM (active) and 16.6 µM (active) and 21.3 µM (active) |
| CC(=O)Nc1nnc(S(N)(=O)=O)s1 | inactive | inactive | inactive | inactive | 3.91% (inactive) and 1.75% (inactive) and 9.79% (inactive) | inactive | inactive | inactive |  | inactive |  |
| OC(Cn1cncn1)(Cn1cncn1)c1ccc(F)cc1F | inactive | inactive | inactive | inactive | 7.44% (inactive) and 0.305% (inactive) and 5.93% (inactive) | inactive | inactive | inactive |  | inactive |  |
| CC1(C)[C@@H]2CC[C@@]1(C)C(=O)C2 | inactive | inactive and 7.56 µM (active) | inactive | inactive | 4.23% (inactive) and 1.62% (inactive) and -1.8% (inactive) | inactive | inactive | inactive |  | inactive |  |
| O=C(O)c1cc(N=Nc2ccc(S(=O)(=O)Nc3ccccn3)cc2)ccc1O | inactive | inactive | inactive | inactive | -2.85% (inactive) and -13.7% (inactive) and 1.5% (inactive) | inactive | inactive | inactive |  | inactive |  |
| CCC1(c2ccccc2)C(=O)NCNC1=O | inactive | inactive | inactive | inactive | -6.46% (inactive) and 0.966% (inactive) and 0.298% (inactive) | inactive | inactive | inactive |  | inactive |  |
| CCCCOC(=O)CC(CC(=O)OCCCC)(OC(C)=O)C(=O)OCCCC | inactive | inactive | inactive | inactive | -6.55% (inactive) and -23.8% (inactive) and -22.3% (inactive) | inactive | inactive | inactive |  | inactive |  |

| SMILES | Potency [1] | Potency [2] | Potency [3] | outcome [4] | max response [5] | Potency [6] | Potency [7] | Potency [8] | Potency [9] | Potency [10] | Potency [5] |
| --- | --- | --- | --- | --- | --- | --- | --- | --- | --- | --- | --- |
| CC(=O)OCC(COC(C)=O)OC(C)=O | inactive | inactive | inactive | inactive | 1.3% (inactive) and 11.6% (inactive) and 13.6% (inactive) | inactive | inactive | inactive |  | inactive |  |
| CCCCC(CC)COC(=O)/C=C/c1ccc(OC)cc1 (stereo not given) | inactive | inactive | inactive | inactive | -5.76% (inactive) and 7.72% (inactive) and 2.19% (inactive) | inactive | inactive | inactive |  | inactive |  |
| CC(C)(Oc1ccc(C2CC2(Cl)Cl)cc1)C(=O)O (stereo not given) | inactive | inactive | inactive | inactive | 2.51% (inactive) and 10.4% (inactive) | inactive | inactive | inactive |  | inactive |  |
| O=S(=O)(O)c1ccc2cc(O)ccc2c1 | inactive | inactive | inactive | inactive | -0.603% (inactive) [middle of 4 runs] | inactive | inactive | inactive |  | inactive |  |
| NS(=O)(=O)c1cc(C(=O)O)c(NCc2ccco2)cc1Cl | inactive | inactive | inactive | inactive | -14.3% (inactive) and -0.726% (inactive) and 2.65% (inactive) | inactive | 22 µM (active) and inactive | inactive |  | 19.6 µM (active) and inactive |  |
| CC(=O)NS(=O)(=O)c1ccc(N)cc1 | inactive | inactive | inactive | inactive | 9.67% (inactive) and 1.24% (inactive) and 4.39% (inactive) | inactive | inactive | inactive |  | inactive |  |
| CCCN(CCC)S(=O)(=O)c1ccc(C(=O)O)cc1 | inactive | inactive | inactive | inactive | -6.3% (inactive) and -3.84% (inactive) and 10.6% (inactive) | inactive | inactive | inactive |  | inactive |  |
| NNC(=O)c1ccncc1 | inactive | inactive | inactive | inactive | 1.61% (inactive) and 0.145% (inactive) and 4.04% (inactive) | inactive | inactive | inactive |  | inactive |  |
| Cc1ccc(S(=O)(=O)NC(=O)NN2CCCCCC2)cc1 | inactive | inactive | inactive | inactive | 3.5% (inactive) and 3.12% (inactive) and 7.81% (inactive) | inactive | inactive | inactive |  | inactive |  |
| OCCc1ccccc1 | inactive | inactive | inactive | inactive | 6.34% (inactive) and 10.1% (inactive) and 6.75% (inactive) | inactive | inactive | inactive |  | inactive |  |
| CC(O)CN(CCN(CC(C)O)CC(C)O)CC(C)O (stereo not given) | inactive | inactive | inactive | inactive | 2.34% (inactive) and 10.6% (inactive) and -2.16% (inactive) | inactive | inactive | inactive |  | inactive |  |
| O=C(O)/C=C\C(=O)O | inactive | inactive | inactive | inactive | 3.82% (inactive) and 7.29% (inactive) and 0.357% (inactive) | inactive | inactive | inactive |  | inactive |  |
| O=C(O)c1cccnc1 | inactive | inactive | inactive | inactive | -0.0653% (inactive) [middle of 4 runs] | inactive | inactive | inactive |  | inactive |  |
| O=C(C1CCCCC1)N1CC(=O)N2CCc3ccccc3C2C1 (stereo not given) | inactive | inactive | inactive | inactive | -18.7% (inactive) | inactive | inactive | inactive |  | inactive |  |
| O=C1CN(/N=C/c2ccc([N+](=O)[O-])o2)C(=O)N1 | inactive | inactive | inactive | inactive | -21.3% (inactive) and -17.7% (inactive) | inactive | inactive | inactive |  | inactive |  |
| CCOc1ccc(NC(=O)CC(C)O)cc1 (stereo not given) | inactive | inactive | inactive | inactive | -0.988% (inactive) and -3.57% (inactive) and -1.9% (inactive) | inactive | inactive | inactive |  | inactive |  |
| Nc1ccc(S(=O)(=O)c2ccc(N)cc2)cc1 | inactive | inactive | inactive | inactive | 3.77% (inactive) and -13.4% (inactive) and 9.1% (inactive) | inactive | inactive | inactive |  | inactive |  |
| Cn1c(=O)c2[nH]cnc2n(C)c1=O | inactive | inactive | inactive | inactive | 0.637% (inactive) and -1.08% (inactive) and -2.33% (inactive) | inactive | inactive | inactive |  | inactive |  |
| NC(N)=O | inactive | inactive | inactive | inactive | 7.94% (inactive) and 4.18% (inactive) and 0.0917% (inactive) | inactive | inactive | inactive |  | inactive |  |

— PubChem BioAssay (Tox21)
